This passage reports Potency, outcome and PLD induction results from PubChem BioAssay (Tox21).

The nature of experiment [1]: A CellTox Green Cytotoxicity Assay to monitor cytotoxicity in HEK293 cells - 32 hour (AID 1224881). Note: nearly all actives have a fitted effect of over 40% in size. The method in brief: (§1)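 Cytotoxicity was tracked continuously in HEK293 cells by a DNA-binding dye excluded from viable cells. Compounds were transferred in DMSO 5 h after seeding; fluorescence was recorded at intervals up to 40 h.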
Experiment [2] is described as follows: A CellTox Green Cytotoxicity Assay to monitor cytotoxicity in HepG2 cells - 0 hour (AID 1224882). Note: nearly all actives have a fitted effect of over 35% in size. The procedure, abridged:
(§2)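 Real-time, homogeneous cytotoxicity readout: dead-cell DNA staining by CellTox Green in HepG2 monolayers, fluorescence measured at timed intervals up to 40 h of continuous compound exposure.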

Experiment [3] can be described thus: A CellTox Green Cytotoxicity Assay to monitor cytotoxicity in HepG2 cells - 32 hour (AID 1224883). Note: nearly all actives have a fitted effect of over 50% in size. The procedure, abridged: as §2
The nature of experiment [4]: A CellTox Green Cytotoxicity Assay to monitor cytotoxicity in HEK293 cells - 8 hour (AID 1224884). Note: nearly all actives have a fitted effect of over 35% in size. The method in brief: as §1
Experiment [5] in a line: qHTS RealTime-Glo MT Cell Viability Assay in HepG2 cells - 16 hour (AID 1224885). Note: nearly all actives have a fitted effect of over 50% in size. The procedure, abridged:
(§3)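 Viability was tracked continuously by NanoLuc luminescence from prosubstrate reduced by living HepG2 cells, at successive time points over 40 h of compound exposure. Cells with reagent were preincubated 5 h at 37 °C before compound addition.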
A general note: In qHTS, concentration-response curves come from the screen itself.

The nature of experiment [6]: qHTS RealTime-Glo MT Cell Viability Assay in HEK293 cells - 24 hour (AID 1224886). Note: top concentration of the series differs between compounds; nearly all actives have a fitted effect of over 50% in size. The method in brief:
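Viability tracked continuously by luminescence as live cells reduce a prosubstrate for NanoLuc; HEK293 cells preincubated 5 h, compound-treated at 37 C, and read at 0, 8, 16, 24, 32 and 40 h.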

The nature of experiment [7]: qHTS RealTime-Glo MT Cell Viability Assay in HEK293 cells - 8 hour (AID 1224887). Note: top concentration of the series differs between compounds; nearly all actives have a fitted effect of over 50% in size. The procedure, abridged:
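Nonlytic bioluminescent viability monitoring. HEK293 at 600 cells/well with reagent; 5 h settle; compound transfer by pintool; plates held at 37 C and read at set time points.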

A short description of experiment [8]: A CellTox Green Cytotoxicity Assay to monitor cytotoxicity in HEK293 cells - 16 hour (AID 1224888). Note: nearly all actives have a fitted effect of over 35% in size. The procedure, abridged: as §1
Experiment [9] is described as follows: qHTS RealTime-Glo MT Cell Viability Assay in HepG2 cells - 0 hour (AID 1224889). Note: nearly all actives have a fitted effect of over 50% in size. Note: potency is the fitted concentration of half-maximal effect. The method in brief:
as §3

A short description of experiment [10]: A CellTox Green Cytotoxicity Assay to monitor cytotoxicity in HepG2 cells - 8 hour (AID 1224890). Note: nearly all actives have a fitted effect of over 45% in size. The procedure, abridged:
as §2

Experiment [11] in a line: qHTS assay to identify small molecule antagonists of the estrogen receptor alpha (ER-alpha) signaling pathway using the BG1 cell line in the presence of 0.1 nM 17-beta-estradiol - cell viability counter screen (AID 1259241). Note: nearly all actives have a fitted effect of over 40% in size. The method in brief:
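In this screen, hormone-deprived VM7Luc4E2 cells were seeded at 4,000 per well, dosed with compound and 0.1 nM estradiol final, and incubated 22 hr at 37C and 5% CO2; fluorogenic live-cell protease signal reported viability.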

The nature of experiment [12]: qHTS assay to identify small molecule antagonists of the androgen receptor (AR) signaling pathway using the MDA cell line in the presence of 0.5 nM R1881 - cell viability counter screen (AID 1259242). Note: nearly all actives have a fitted effect of over 45% in size. The method in brief:
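Cytotoxicity toward MDA-kb2 cells is measured by CellTiter-Fluor live-cell protease fluorescence after 16 hr compound exposure at 37C in the presence of 0.5 nM R1881 stimulator.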

In experiment [13] the target is Estrogen receptor (Homo sapiens) (UniProt P03372). Description: qHTS assay to identify small molecule antagonists of the estrogen receptor alpha (ER-alpha) signaling pathway using the BG1 cell line in the presence of 0.1 nM 17-beta-estradiol (AID 1259244). Note: nearly all actives have a fitted effect of over 50% in size. The procedure, abridged: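 After 5 days in hormone-depleted medium (charcoal-stripped serum, no phenol red), VM7Luc4E2 cells were seeded, incubated 24 h, then co-treated with compound and 0.1 nM (final) estradiol for 22 h before luminescence detection.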
Sequence of Estrogen receptor (Homo sapiens) (P03372 whole entry, looked up): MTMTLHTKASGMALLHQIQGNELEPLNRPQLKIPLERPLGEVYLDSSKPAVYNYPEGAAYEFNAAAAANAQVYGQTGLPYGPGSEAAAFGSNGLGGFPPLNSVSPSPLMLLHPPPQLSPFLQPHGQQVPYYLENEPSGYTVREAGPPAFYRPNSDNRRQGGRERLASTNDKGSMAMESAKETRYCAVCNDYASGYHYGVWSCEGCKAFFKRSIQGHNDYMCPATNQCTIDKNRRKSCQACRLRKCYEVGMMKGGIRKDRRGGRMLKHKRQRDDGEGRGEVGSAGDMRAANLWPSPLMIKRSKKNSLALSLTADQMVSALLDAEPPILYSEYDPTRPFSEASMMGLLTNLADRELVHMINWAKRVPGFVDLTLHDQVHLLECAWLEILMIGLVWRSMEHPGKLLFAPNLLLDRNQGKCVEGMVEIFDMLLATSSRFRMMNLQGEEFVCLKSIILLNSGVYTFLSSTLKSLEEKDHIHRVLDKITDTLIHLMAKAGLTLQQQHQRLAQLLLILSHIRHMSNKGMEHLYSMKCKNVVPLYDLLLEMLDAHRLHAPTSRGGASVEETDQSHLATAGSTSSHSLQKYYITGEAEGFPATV

Experiment [14] in a line: qHTS assay to identify small molecule HDAC inhibitors (AID 1259364). Note: top concentration of the series differs between compounds; nearly all actives have a fitted effect of over 45% in size. The method in brief: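 Homogeneous cell-based luminescent assay of endogenous class I/II HDAC activity; HCT-116 cells, 2 h compound exposure, 30 min HDAC-Glo development at RT.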
A short description of experiment [15]: qHTS assay to identify small molecule HDAC inhibitors - cell viability counter screen (AID 1259365). The method in brief: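 Measured quantity is CellTiter-Glo luminescence from wild-type HCT-116 cells after compound incubation of 2hr at 37C, 5% CO2; reagent developed 30min at room temperature.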
The nature of experiment [16]: qHTS assay to identify small molecule agonists of the sonic hedgehog signaling (Shh) pathway - cell viability counter screen (AID 1259366). Note: nearly all actives have a fitted effect of over 50% in size. Note: potency is the fitted concentration of half-maximal effect. The procedure, abridged: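 In quantitative high-throughput format, 3T3 Gli1-Luc cells were exposed to compounds for 24hr and multiplexed for viability using CellTiter-Fluor, incubated 1hr at 37C before the fluorescence read.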

Experiment [17] is described as follows: qHTS assay to identify small molecule antagonists of the sonic hedgehog signaling (Shh) pathway - cell viability counter screen (AID 1259367). Note: nearly all actives have a fitted effect of over 55% in size. The procedure, abridged: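 Using CellTiter-Fluor, viability of Gli1-Luc reporter 3T3 cells is read by fluorescence in the wells used for the Shh luciferase assay. Treatment lasts 23 hr with conditioned medium, then reagent 1 hr at 37C.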

A short description of experiment [18]: qHTS assay to identify small molecule agonists of the sonic hedgehog signaling (Shh) pathway (AID 1259368; calls by dose curve;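 note: NIH/3T3-derived 3T3Gli1-Luc cells carrying a stable Gli1-driven firefly luciferase reporter; series mostly up to about 92 µM; nearly all actives have a fitted effect of over 15% in size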). The procedure, abridged:
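Steps: seed 3T3 Gli1-Luc cells, incubate 4 hr at 37 C, pin-transfer compounds in DMSO alongside a positive control, incubate 24 hr, add luciferase detection reagent, wait 30 min at room temperature, read luminescence.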

Experiment [19] can be described thus: qHTS assay to identify small molecule phospholipidosis (PLD) inducers (AID 1259344; active = well fitted curve in the direction sought with a large enough effect; an effect the other way counts as inactive or inconclusive; note: potency is the fitted concentration of half-maximal effect). The procedure, abridged: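 Fluorescent phospholipid staining (LipidTOX Red) measured by automated microscopy in fixed HepG2 cells after 24 h treatment; nuclei counterstained with Hoechst 33342; amiodarone as reference inducer.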
For experiment [20], the target named is Androgen receptor (Homo sapiens) (UniProt P10275). Briefly: qHTS assay to identify small molecule antagonists of the androgen receptor (AR) signaling pathway using the MDA cell line in the presence of 0.5 nM R1881 (AID 1259243). Note: nearly all actives have a fitted effect of over 50% in size. The procedure, abridged: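 Steps: seed MDA-kb2 cells, incubate 5 hr at 37C; pin-transfer compounds in DMSO; add R1881 to 0.5 nM final; incubate 16 hr; add ONE-Glo, wait 30 min at room temperature; read luminescence.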
Sequence of Androgen receptor (Homo sapiens) (P10275 whole entry, looked up): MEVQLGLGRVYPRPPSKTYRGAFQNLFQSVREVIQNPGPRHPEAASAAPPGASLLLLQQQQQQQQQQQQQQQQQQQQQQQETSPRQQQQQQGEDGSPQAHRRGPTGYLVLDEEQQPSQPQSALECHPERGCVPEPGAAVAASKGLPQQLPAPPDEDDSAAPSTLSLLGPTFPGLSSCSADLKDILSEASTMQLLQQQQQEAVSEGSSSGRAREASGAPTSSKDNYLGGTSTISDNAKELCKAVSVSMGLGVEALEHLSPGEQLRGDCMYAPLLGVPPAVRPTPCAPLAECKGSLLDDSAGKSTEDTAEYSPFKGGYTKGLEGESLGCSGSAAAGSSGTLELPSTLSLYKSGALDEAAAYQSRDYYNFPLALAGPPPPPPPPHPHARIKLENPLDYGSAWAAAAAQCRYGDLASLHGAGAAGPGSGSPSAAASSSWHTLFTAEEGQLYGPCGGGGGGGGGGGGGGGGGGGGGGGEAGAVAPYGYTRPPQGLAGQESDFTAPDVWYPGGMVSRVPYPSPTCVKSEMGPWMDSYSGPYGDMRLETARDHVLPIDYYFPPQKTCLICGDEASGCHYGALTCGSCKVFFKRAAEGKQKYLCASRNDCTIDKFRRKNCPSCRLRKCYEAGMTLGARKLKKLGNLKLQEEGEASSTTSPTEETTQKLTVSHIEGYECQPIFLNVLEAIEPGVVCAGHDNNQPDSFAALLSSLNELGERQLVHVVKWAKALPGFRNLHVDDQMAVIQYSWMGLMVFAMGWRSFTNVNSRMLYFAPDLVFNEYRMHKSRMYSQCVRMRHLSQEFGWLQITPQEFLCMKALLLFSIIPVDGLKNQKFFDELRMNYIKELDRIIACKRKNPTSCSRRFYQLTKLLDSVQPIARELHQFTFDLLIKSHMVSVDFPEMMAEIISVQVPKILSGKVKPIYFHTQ

SMILES strings stand for the structures. Unmarked numbers belong to inactive results. Inconclusive results are not listed. The source holds several records for some structures; these can differ, active in one and inactive in another. Activity calls are given as the source filed them. Unless noted, calls come from the whole dose curve; as a rule, active = well fitted curve in the direction sought with a large enough effect in the repeat runs; inconclusive = weak or mixed curves; inactive = no such curve, though single readings can be large; an effect the other way counts as inactive or inconclusive.
% is set by controls: 0 for no effect and ±100 for the full control effect.

As to `C[C@@H]1C[C@H]2[C@@H]3CCC4=CC(=O)C=C[C@]4(C)[C@@]3(F)[C@@H](O)C[C@]2(C)[C@@]1(O)C(=O)COC(=O)c1ccncc1`, the Potency result in experiment [1], in experiment [2], in [3], in experiment [4], in experiment [5] and in [6] was “inactive” each time. The Potency result in experiment [7], in [8], in experiment [10], in [11], in experiment [12] and in [13] was “inactive” in each case. Also, the Potency entry in [14], in experiment [15], in experiment [16] and in experiment [17] was “inactive” throughout. For the same compound, in [9], the Potency is 1.07 µM (active). In addition, in experiment [18], the result was inactive.

In the case of `C[C@H]1C[C@H]2[C@@H]3CCC4=CC(=O)C=C[C@]4(C)[C@@]3(Cl)[C@@H](O)C[C@]2(C)[C@@]1(O)C(=O)CO`, the Potency result in experiment [1], in [2], in [3], in experiment [4], in experiment [5] and in [6] was “inactive” each time. In addition, the Potency entry in experiment [7], in experiment [8], in experiment [9], in experiment [10], in experiment [11] and in experiment [12] was “inactive” throughout. For the same compound, the Potency entry in experiment [13], in experiment [19], in experiment [14], in experiment [15], in [16] and in experiment [17] was “inactive” each time. The outcome in [18] was inactive.

As to `C[C@@H](c1ncncc1F)C(O)(Cn1cncn1)c1ccc(F)cc1F` (some centres not stated), the Potency result in experiment [1], in experiment [2], in experiment [3], in experiment [4], in [5] and in experiment [6] was “inactive” throughout. Besides, the Potency entry in experiment [7], in experiment [8], in [9], in experiment [10], in experiment [11] and in experiment [12] was “inactive” each time. Further, the Potency entry in experiment [20], in [13], in experiment [19], in [14], in experiment [16] and in experiment [17] was “inactive” throughout. Moreover, the compound was classed as inactive in experiment [18].

Consider `CCCCCCCN`, for which the Potency entry in experiment [1], in [2], in experiment [3], in experiment [4], in experiment [5] and in [6] was “inactive” in each case. Further, the Potency result in experiment [7], in experiment [8], in experiment [9], in experiment [10], in experiment [11] and in experiment [12] was “inactive” each time. In addition, the Potency entry in experiment [13], in [14], in experiment [16] and in [17] was “inactive” each time. Further, the result in experiment [18] was inactive.

As for `COc1ccc(C)cc1[N+](=O)[O-]`, the Potency result in experiment [1], in experiment [2], in experiment [3], in [4], in experiment [5] and in [6] was “inactive” each time. For the same compound, the Potency result in experiment [7], in experiment [8], in experiment [9], in [10], in experiment [11] and in [12] was “inactive” throughout. Further, the Potency entry in experiment [14], in [15], in [16] and in experiment [17] was “inactive” each time. The result in experiment [18] was inactive.

With `CCOC(=O)C(O)c1ccccc1` (configuration not stated), the Potency result in experiment [1], in [2], in [3], in [4], in experiment [5] and in experiment [6] was “inactive” in each case. Further, the Potency entry in experiment [7], in experiment [8], in experiment [9], in [10], in experiment [11] and in [12] was “inactive” in each case. The Potency result in experiment [20], in [13], in experiment [14], in [15], in [16] and in experiment [17] was “inactive” throughout. Moreover, in [18], the call was inactive.

Regarding `OCCN1CCN(CCCN2c3ccccc3C=Cc3ccccc32)CC1`, the Potency entry in experiment [1], in experiment [2], in [3], in experiment [4], in experiment [5] and in experiment [6] was “inactive” throughout. In addition, the Potency entry in experiment [7], in experiment [8], in [9], in experiment [10], in experiment [11] and in experiment [12] was “inactive” in each case. Also, the Potency result in experiment [13] and in experiment [14] was “inactive” throughout. Also, the PLD induction in experiment [19] was 0.496% [at 7.66 µM]. The Potency in [19] is 12.6 µM (active); in [16] it was 11.9 µM (active). The compound was classed as inactive in experiment [18].
